In the library only some 1.5% were active in any assay of this set; here they are far more common.
TNFa cytotox – HUVEC cytotoxicity counter-screen, TNF alpha stimulated. 0.17% of 93,000 active. HUVEC TNFalpha-stimulated, Hoechst cell count, imaging. AID 848. cell count reduction, % at 2 µM;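 active means cell count reduction exceeding the screen mean by over 5 SD, scaled to untreated wells per plate, cut at about 78% in these data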;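 further: cells counted after 24 h of TNF alpha exposure following the 1 h pretreatment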
NFkB transloc pot – enhances IL-1B driven NFkB nuclear translocation. HUVEC IL-1B NFkB p65 nuclear translocation imaging. AID 819. activation, % at 2 µM. 0.3% of 94,000 active;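 active means activation above 40%, about the mean plus 3 SD, also judged a hit on visual image review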;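 further: percent activation is computed from the nuclear over cytoplasmic p65 intensity ratio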
HUVEC tox IL1B – toxic to HUVEC cells under IL-1B stimulation. HUVEC cell count loss, Hoechst imaging, IL-1B stimulated. cell count reduction, % at 2 µM. 0.41% of 94,000 active;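 active means cell count reduction more than 3 SD above the screen-wide mean, cut at about 70% in these data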
NFkB transloc inh – blocks IL-1B driven NFkB nuclear translocation in HUVEC cells | AID 796 | HUVEC IL-1B NFkB p65 nuclear translocation imaging | 0.43% of 94,000 active | inhibition, % at 2 µM;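 active means inhibition above about 30% together with a positive call from visual inspection of the well image, limit read from the data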;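 further: nuclear over cytoplasmic p65 intensity ratio measured by imaging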
VCAM1 TNFa inh – reduces TNF alpha induced VCAM1 expression in HUVEC | inhibition, % at 2 µM | 0.48% of 95,000 active | HUVEC TNFa-induced VCAM-1 immunofluorescence, high-content imaging;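 active means inhibition above the batch mean plus 3 SD, with images confirmed as a hit by eye, cut at about 37% in these data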
A number is an active result; n = inactive; x = no result shown.

SMILES | TNFa cytotox | NFkB transloc pot | HUVEC tox IL1B | NFkB transloc inh | VCAM1 TNFa inh
COc1ccccc1S(=O)(=O)Cc1ccc(C(=O)NC2CCCCC2)o1 | n | n | n | n | n
CCC1CCC/C1=N\NC(=O)c1cc(C)[nH]n1 (configuration not stated) | n | n | n | n | n
CCOc1ccc(OCC)c(NC(=O)C2CCCN2S(=O)(=O)c2cccc3cccnc23)c1 (configuration not stated) | n | n | n | n | n
COc1ccccc1NC(=O)CSc1nnnn1-c1ccc(C)cc1 | n | 41 | n | n | n
O=C1CCCc2c1cc(C(=O)NC1CCSC1=O)c(=O)n2-c1ccccc1 (configuration not stated) | 94 | n | n | n | x
CCOC(=O)c1ccc(NC(=O)CCNc2c(N3CCCC3)c(=O)c2=O)cc1 | n | n | n | n | 70
O=S1(=O)C=C(Sc2nc3cc(Cl)ccc3o2)c2ccccc21 | n | n | n | 56 | n
CC(C)(C)NC(=O)C(c1ccsc1)N(CCc1ccccc1)C(=O)Cn1nnc2ccccc21 (configuration not stated) | n | n | n | 57.5 | n
COc1ccccc1CNC(=O)c1c(-c2ccccc2)nn(-c2ccccc2)c1C | n | n | n | n | n
CC(C)OC(=O)c1cn(-c2ccccc2)nc1-c1ccco1 | n | n | n | n | n
OCCSc1nc2ccccc2n1CCOc1ccccc1 | n | n | n | n | n
Cc1ccc(CNC(=O)CSCC(=O)O)cc1 | n | n | n | n | n
CC(NC(=O)COC(=O)Cc1ccsc1)C1CC2CCC1C2 (configuration not stated) | n | n | n | n | 88
O=C(NCN1CCCCC1)c1cnccn1 | n | n | 90 | n | n
NC1=CC(=O)c2cccc3cccc1c23 | n | n | n | n | 43
O=C(NC(NC1CCS(=O)(=O)C1)C(=O)c1cccs1)c1ccccc1 (configuration not stated) | n | n | n | n | 94.5
CCCC(C)C(=O)NCc1ccccc1OC (configuration not stated) | n | 123 | n | n | n
COc1ccc(OC)c2sc(NC(=O)CCS(=O)(=O)c3ccccc3)nc12 | n | n | n | n | 50
C=CCn1c(N)cc(=O)nc1SC(C)C(=O)Nc1cccc2ccccc12 (configuration not stated) | n | n | n | n | n
COc1cc2[nH]c(=O)n(Cc3ccc(C(=O)NCCCN4CCN(C)CC4)cc3)c(=O)c2cc1OC | n | n | n | n | n
COc1ccc(C(C)(C)C)cc1S(=O)(=O)N1CCN(C)CC1 | n | n | n | n | 93
COc1ccc(-c2cc(C(F)(F)F)nc(-n3cc(Br)cn3)n2)cc1 | n | 54 | n | n | n
Cc1ccc(C)c(Cn2nnc3c(=O)[nH]c(C4CCCN(C(=O)CC(C)C)C4)nc32)c1 (configuration not stated) | n | n | n | n | n
CC1(C)CNC(=O)c2sc(N3CCOCC3)nc2C1 | n | n | n | n | n
Cc1nn2c(N3CCN(C4CCCC4)CC3)cc(C(C)(C)C)nc2c1-c1ccccc1 | n | n | 82 | n | n
SMILES | TNFa cytotox | NFkB transloc pot | HUVEC tox IL1B | NFkB transloc inh | VCAM1 TNFa inh
COc1cc(Cl)c(C)cc1NC(=O)COC(=O)c1cnc(C)cn1 | n | n | n | n | n
CC1CCN(S(=O)(=O)c2ccc3[nH]c(=O)c(=O)[nH]c3c2)CC1 | n | n | n | n | n
O=C(/C=C/c1cccs1)c1ccc(Br)cc1 | n | 107 | n | n | n
O=C(Nc1ccc(N2CCOCC2)cc1)c1cn2ccccc2n1 | n | n | n | n | n
COc1ccccc1N1CCN(C(=O)c2cc(-c3ccc(C)cc3)on2)CC1 | n | n | n | n | n
Cc1cc(C)cc(-n2nnc(C(=O)NCc3ccccc3Cl)c2N)c1 | n | n | n | n | n
CN1C(=O)C(C(=O)NC(C)(C)C)C2c3ccccc3OC13CCCCC23 (configuration not stated) | n | n | n | n | n
Cc1nc(C)c(C(=O)N/N=C/c2cn(C)c3ccccc23)s1 | n | n | n | n | n
O=C(c1nc2nc(-c3ccc(Cl)cc3)cc(C(F)(F)F)n2n1)N1CCOCC1 | n | n | n | 31.3 | n
COc1ccc(C(=O)N2CCN(S(=O)(=O)c3cc(Cl)ccc3OC)CC2)cc1 | n | n | n | n | n
CCNc1c2c(nc3ccccc13)CC(C)(C)CC2=O | n | n | 79 | 97 | n
COCCCNC(=O)c1nc2c(nnn2Cc2cc(C)ccc2C)c(=O)[nH]1 | n | 41 | 93 | n | n
COc1ccc(N=C2S/C(=C\c3ccc(N4CCOCC4)o3)C(=O)N2CCc2c[nH]c3ccccc23)cc1 | n | n | n | 48 | n
COc1ccc(-c2nc(CS(=O)CC(=O)NCc3cccnc3)c(C)o2)cc1 (configuration not stated) | 82 | n | n | n | n
COc1ccc2nc(SCC(N)=O)[nH]c2c1 | n | n | n | n | n
CC(/C=N/Nc1nnc2c(n1)[nH]c1ccccc12)=C\c1ccco1 | n | 65 | n | n | n
Cc1cc(N2CCN(C(=O)OC(C)(C)C)CC2)n2ncnc2n1 | n | n | n | n | n
COc1ccc(OCCC(=O)N2CCCCC2)cc1 | n | n | 87 | 88 | n
CC(C)CC(=O)O/N=C1\C(=O)N(Cc2ccc(Cl)cc2)c2ccc([N+](=O)[O-])cc21 | n | 47 | 92 | n | n
CC(C)(C)C(=O)/C(=C\c1ccc([N+](=O)[O-])cc1)n1cncn1 | n | n | n | 69 | n
COc1cc(Nc2nc3ccccc3n3nnnc23)cc(OC)c1OC | n | n | n | n | n
COCc1nnc(NC(=O)CSCc2ccccc2)s1 | n | n | n | n | n
Cc1ccc(NC(=O)c2oc3c(c2C)C(=O)CC(C)(C)C3)cc1 | n | n | n | n | 97
COc1ccc2c(C(F)(F)F)cc(=O)oc2c1C | n | n | n | n | n
C=CCCCOc1ccc(C(=O)O)cc1 | n | n | n | n | 76
SMILES | TNFa cytotox | NFkB transloc pot | HUVEC tox IL1B | NFkB transloc inh | VCAM1 TNFa inh
CCC(=O)Nc1ccc(/C(C)=N\NS(=O)(=O)c2ccc(C)cc2)cc1 | n | n | n | n | n
CCCN(Cc1cc2cccc(C)c2[nH]c1=O)C(=O)c1cccc(OC)c1 | n | n | 92 | 95 | n
O=C(Nc1ccccc1-c1ccccc1)C12CC3CC(CC(C3)C1)C2 | n | n | n | n | n
Cc1cccc2c1[nH]c1nc(N/N=C\c3ccco3)nnc12 | n | n | n | n | n
Cn1c(NCc2c[nH]c3ccccc23)nc2ccccc21 | n | n | n | n | 58
O=C(CN1CCN(c2ncccn2)CC1)Nc1ccccc1-n1cccc1 | n | n | n | n | n
